Source: PubChem BioAssay AID1053124 (Broad Institute, 2014)
Measured potencies and affinities stand elsewhere. The source made the active and inactive calls.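 Rule for the calls: active = cell killing whose fitted half-effect concentration is at most twice the top valid dose tested; inconclusive = flat curve with 30 to 70% killing, or a poor fit; inactive = effect in the rising direction, plus the rest.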

Experiment: A549 cell cytotoxicity, dose response, cytotoxicity control, ATP luminescence, cherry-pick, set 2 (AID 1053124)
Conditions: A549 viability, ATP luminescence (CellTiter-Glo), 72 h; series mostly up to 26 µM
In the case of `Cn1c2ccccc2c(=O)c2ccc(F)cc21`, the outcome is reported as “inactive”.
For `[O-]/[N+](=C/c1ccccc1)c1ccccc1`, the outcome was “inactive”.
In the case of `CN(C)/C=C/C(=O)c1c(F)cccc1F`, the outcome is reported as “inactive”.
For `CCCN1CCc2c(sc(NC(=O)C3CCN(S(=O)(=O)c4cccs4)CC3)c2C(N)=O)C1`, the outcome was “inactive”.
In the case of `CCOc1ccccc1N=c1oc2cc(O)ccc2cc1C(=O)NCC1CCCO1` (centres undefined), the outcome is reported as “inactive”.
For `CCOc1ccc(-n2c(SCC(=O)Nc3nccs3)nnc2-c2ccoc2C)cc1`, the outcome was “inactive”.
With `CC(C)CCn1c(CN2CC(C)OC(C)C2)nc2c1c(=O)n(C)c(=O)n2C` (centres undefined) the outcome was “inactive”.
In the case of `CCOCCCNc1nc2nc3ccc(C)cn3c(=O)c2cc1C(=O)NCC1CCCO1` (centres undefined), the outcome is reported as “inactive”.
In the case of `Cc1c(C(=O)NCc2cccc(C(F)(F)F)c2)sc(=O)n1Cc1ccc(C(=O)N(C)C)cc1`, the outcome is reported as “inactive”.
In the case of `COc1ccccc1OCc1ccc(C(=O)N(C)c2ccccc2)o1`, the outcome is reported as “inactive”.
With `CSc1ccc(Cn2c(C)c(C(=O)NCCC#N)sc2=O)cc1` the outcome was “inactive”.
In the case of `CC1CC(C)CN(CCCNC(=O)CCC(=O)N2CC(C)Oc3ccccc32)C1` (centres undefined), the outcome is reported as “inactive”.
With `COc1ccc(C2C3=C(CC(C)(C)CC3=O)N(C)C3=C2C(=O)CC(C)(C)C3)cc1` the outcome was “inactive”.
For `CCOC(=O)C1=CN(CC2CCCO2)C=C(C(=O)OCC)C1c1ccccc1C(F)(F)F` (centres undefined), the outcome was “inactive”.
With `Cc1cc(-c2nc3cccnc3s2)ccc1NS(=O)(=O)c1cccs1` the outcome was “inactive”.
In the case of `N#CC1=C(N)OC2=C(C(=O)CCC2)C1c1cc2c(cc1Br)OCO2` (centres undefined), the outcome is reported as “inactive”.
For `CCOCCCNC(=S)N1CCCN(c2nc3cc(C)c(C)cc3cc2C#N)CC1`, the outcome was “inactive”.
With `O=C(NCc1nnnn1-c1ccc(Cl)cc1)C1CC(=O)N(c2ccc(F)cc2)C1` (centres undefined) the outcome was “inactive”.
For `CCOC1=NN(c2ncc(C(F)(F)F)cc2Cl)C(=O)C1`, the outcome was “inactive”.
With `CCNc1nc2nc3ccc(C)cn3c(=O)c2cc1C(=O)NCC1CCCO1` (centres undefined) the outcome was “inactive”.
For `O=C(O)[C@@H]1CCCN1S(=O)(=O)c1cccc(S(=O)(=O)N2CCC[C@H]2C(=O)O)c1`, the outcome was “inactive”.
With `COc1c(Cl)cc(-c2noc(C)c2C(=O)NCc2ccc3c(c2)OCO3)cc1Cl` the outcome was “inactive”.
In the case of `CCn1c2ccccc2c(=O)c2ccccc21`, the outcome is reported as “inactive”.
With `COCCN1C=C(C(=O)OC)C(c2ccc(Cl)cc2)C(C(=O)OC)=C1` the outcome was “inactive”.
In the case of `CSc1ccc(Cl)c(C(=O)N2CCOc3ccccc32)c1`, the outcome is reported as “inactive”.
With `CC(=O)c1cc2ccc(O)cc2oc1=O` the outcome was “inactive”.
With `COc1ccccc1/C=N/Nc1nc(C)cc(=O)[nH]1` the outcome was “inactive”.
In the case of `CCc1nc(SCC(=O)c2ccccc2)c2ccccc2n1`, the outcome is reported as “inactive”.
In the case of `Cc1cccn2c(=O)c3cc(C#N)c(=NC(=O)c4cccs4)n(CC(C)C)c3nc12`, the outcome is reported as “inactive”.
With `Cc1oc(/N=C/c2ccc(F)cc2)c(C#N)c1C` the outcome was “inactive”.
In the case of `CCOC(=O)c1c(NC(=O)CSc2ncccn2)sc2c1CCN(Cc1ccccc1)C2`, the outcome is reported as “inactive”.
With `CCN(CC)c1ccc2cc(S(=O)(=O)c3ccc(Cl)cc3)c(=O)oc2c1` the outcome was “inactive”.
For `CCn1c(=NC(=O)CSC(C)=O)sc2cc(OC)ccc21`, the outcome was “inactive”.
With `CCN(c1ccccc1)S(=O)(=O)c1ccc(OC)c(NC(=O)CN(C)C)c1` the outcome was “inactive”.
In the case of `CN1CCc2c(sc(NC(=O)Cc3ccccc3)c2C#N)C1`, the outcome is reported as “inactive”.
In the case of `CSCCC1(C(=O)O)NC(c2ccccc2O)C2C(=O)N(C(C)C)C(=O)C21` (centres undefined), the outcome is reported as “inactive”.
In the case of `Cc1c(C=O)c2ccccn2c1C(=O)c1cccs1`, the outcome is reported as “inactive”.
For `C=CCc1c(O)c(CC)cc2c(C)cc(=O)oc12`, the outcome was “inactive”.
With `Cc1oc(/N=C/c2ccc(O)cc2O)c(C#N)c1C` the outcome was “inactive”.
